FBW7 activator: human FBW7 E3 ligase activation, primary screen | 0.13% of 650,000 active | normalized activity (activation), % at 26.1 µM | AID 1259310 | Q969H0 | AlphaScreen FBW7–phospho-cyclin E peptide binding, activator screen; in the data active = normalized activity above about 1.9%;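 note: purified mutant Fbw7 with reduced substrate affinity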
TEAD-YAP block: TEAD-YAP interaction inhibition; inhibition, % at 9.12 µM; HEK-TIYL cells, TEAD-Gal4/YAP UAS-luciferase luminescence; 1.4% of 640,000 active; in the data active = inhibition above about 32%;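 note: 0% = median of test compound wells and 100% = reference inhibitor wells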
GPR151 ag: activates the human receptor GPR151. PathHunter beta-arrestin GPR151 cells, luminescence. Q8TDV0. activation, % at 11.2 µM. 1% of 650,000 active; in the data active = activation above about 4.9%;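 note: 0% = median of compound wells and 100% = cells with positive control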
MITF primary: human MITF inhibition, primary screen | inhibition, % at 2.6 µM | AlphaScreen MITF homodimerization, bead proximity signal | O75030 | 0.91% of 650,000 active | AID 1259374; in the data active = inhibition above about 50%;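 note: 0% = vehicle wells with protein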
Target sequence (O75030 whole entry, looked up): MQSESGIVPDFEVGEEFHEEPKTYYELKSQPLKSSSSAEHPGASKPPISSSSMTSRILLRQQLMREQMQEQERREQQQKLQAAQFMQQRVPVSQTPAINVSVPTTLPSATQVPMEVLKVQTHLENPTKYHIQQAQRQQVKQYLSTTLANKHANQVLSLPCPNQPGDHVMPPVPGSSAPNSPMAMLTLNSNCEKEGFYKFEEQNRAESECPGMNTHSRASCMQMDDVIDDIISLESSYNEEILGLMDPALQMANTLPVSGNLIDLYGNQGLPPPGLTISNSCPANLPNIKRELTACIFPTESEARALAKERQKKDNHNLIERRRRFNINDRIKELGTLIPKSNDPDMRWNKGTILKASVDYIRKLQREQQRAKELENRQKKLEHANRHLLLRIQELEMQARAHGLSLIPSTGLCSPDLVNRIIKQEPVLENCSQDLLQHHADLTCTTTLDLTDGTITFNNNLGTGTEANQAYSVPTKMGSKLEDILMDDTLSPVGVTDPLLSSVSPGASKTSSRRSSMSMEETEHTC
The depositor's hits bear a star; ! = repeats disagree. The list is not random: actives were taken first. Their share in the collection is about 3.5%.

SMILES	FBW7 activator	TEAD-YAP block	GPR151 ag	MITF primary
CCc1ccc(C2=CC(c3cccc(OC)c3OC)n3ncnc3N2)cc1 (stereo unspecified)	0	-6	2	2
CCCNc1nc(Nc2ccc3ncccc3c2)nc2c1ncn2-c1ccsc1	0	48*	1	-1
CCCNc1ncnc2c1nc(NCCCN1CCCC1=O)n2C(C)C	0	-19	-2	9
COc1ccc(-c2cc3cccc(OC)c3oc2=O)cc1	0	71*	-7	-18
COc1cccc(CN2CCC(N3CCCC3)CC2)c1OC	0	3	2	20
CNS(=O)(=O)c1ccccc1Nc1cc(Nc2cc(-c3cncnc3)nc(C)n2)ncc1C(F)(F)F	0	68*	2	3
O=C(NCCOc1ccccc1)C(=O)NCc1ccco1	0	48*	1	10
O=C(Nc1ccc(Nc2cc(-n3ccnc3)ncn2)cc1)c1ccc(F)cc1F	0	21	0	-13
Cc1cc(OS(=O)(=O)c2ccc(F)cc2)c(C)cc1CN1CCOCC1	0	9	-1	-5
CC(C)(C)c1cc(CCCC(=O)Nc2ccccc2)c(C(C)(C)C)s1	0	-2	2	21
COC(=O)C(NC(=O)c1ccc(Cl)cc1)(Nc1sc2c(c1C(N)=O)CCCC2)C(F)(F)F (stereo unspecified)	0	-15	-1	-8
Fc1ccc(-c2cnc(N3CCC4(CC3)OCCO4)nc2)cc1	0	43*	-11	9
CCCC(=O)NC(=S)Nc1cccc([N+](=O)[O-])c1	0	4	-1	-16
CC(=O)NC1=NC(=O)/C(=C/c2ccc(-c3ccc(Cl)cc3)o2)S1	0	-12	0	-2
CCCCNC(=O)c1c(Cl)nc(Cl)c([N+](=O)[O-])c1Cl	0	45*	-1	0
Cc1sc2nc(CSCC(=O)NCC(F)(F)F)[nH]c(=O)c2c1C	0	3	2	7
CCOc1ccc(-n2c(SCC(=O)N3CCOCC3)nc3c(c2=O)SCC3)cc1	1	13	0	7
COc1ccc(N2CCN(C(=O)CCl)CC2)cc1	1	49*	-1	8
COc1cccc(C2Oc3c(OC)cccc3C3CC(c4ccc(C)o4)=NN32)c1 (stereo unspecified)	0	38*	-1	-1
COc1cc(OC)cc(C(=O)N/N=C(\C)CC(=O)Nc2ccccn2)c1	0	56*	0	-2
OCCN(CCO)CC(O)COc1ccc(C23CC4CC(CC(C4)C2)C3)cc1 (stereo unspecified)	0	56*	0	4
O=c1cc(CNCc2cccs2)c2cc3c(cc2o1)CCC3	0	45*	-2	0
CC(C)(C)n1nc2c(c1NC(=O)CCC1CCCC1)CSC2	0	1	-1	1
CCOc1ccc(NC(=O)c2ccc(NC(=O)[C@H](C)NC(=O)c3ccco3)cc2)cc1	0	5	1	-2
COc1ccc(-c2cc3nc4c(c(NCc5cccnc5)n3n2)CCC4)cc1OC	0	36*	1	-3
SMILES	FBW7 activator	TEAD-YAP block	GPR151 ag	MITF primary
c1cnn(CCCNc2nncc(-c3ccc4c(c3)OCO4)n2)c1	1	85*	0	-14
CC(=O)NC(c1cccs1)c1cc([N+](=O)[O-])c2cccnc2c1O (stereo unspecified)	0	-14	0	79*
Nc1nc2c3cc4c(nc3sc2c2ccccc12)CCC4	0	34*	-4	-14
O=C(CN1CCOCC1)Nc1sc2c(c1C(=O)c1ccccc1)CCCC2	0	7	0	-8
COC(=O)c1sccc1N/N=C/c1ccc(C)o1	0	-46	-3	-8
Cn1nnc(-c2ccc(Nc3nccc(-c4cc(C#N)cc(N5CCCC(O)C5)c4)n3)cc2)n1 (stereo unspecified)	0	63*	1	0
C/C(=N\N=c1/sc2ccccc2n1C)c1ccc(N2CCOCC2)cc1	0	-8	3	-6
CCC(Sc1nccn1C)C(=O)Nc1nc2ccccc2s1 (stereo unspecified)	0	-25	-1	11
Cc1ncn(-c2ccc(Nc3cc(-c4cnn(CCc5ccccc5)c4-c4ccc(F)cc4)ccn3)cc2)n1	0	34*	0	24
Cn1ncc(-c2ccnc(Nc3ccc(N4CCOCC4)cc3)c2)c1N	0	35*	0	0
CCN1/C(=C/c2cccc[n+]2C)C=Cc2ccc(C)cc21	1	75*	2	9
CCOC(=O)C1=C(C)N=c2s/c(=C/c3ccccc3O)c(=O)n2C1c1cc(OC)c(OC)cc1Br (stereo unspecified)	1	8	-1	17
